Measured values: PubChem BioAssay (NCATS)
Several values for one entry are separate records, joined by “and”; a condition that tells them apart may be missing. Identical values can stand only once. Inconclusive results are not listed. A call without a number means that no potency is given here. Some structures have more than one record in an assay (separate samples or runs), and their calls can disagree. Activity calls are given as the source filed them. The call rests on the fitted dose curve; in most records, active means well fitted curve in the direction sought with a large enough effect; inconclusive means small, poorly fitted or top-dose-only effect, or another doubt; inactive means no such curve, though single readings can be large; an effect the other way counts as inactive or inconclusive.

Assays:
[1] = P-glycoprotein substrates identified in KB-8-5-11 adenocarcinoma cell line, qHTS therapeutic library screen (AID 1346987); further: nearly all actives have a fitted effect of over 65% in size; further: potency means the concentration at half of the fitted maximal effect
Method in brief: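 P-gp-mediated resistance screen: KB-8-5-11 cells treated 72 h with compounds in dose-response. CellTiter-Glo viability.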

[2] = NS1 protein of Zika virus - qHTS assay to identify small molecule inhibitors in human HEK 293 cells (AID 1347053); further: nearly all actives have a fitted effect of over 55% in size; further: potency means the concentration at half of the fitted maximal effect
Method in brief: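 HEK 293; 20 h pre-culture, 37 C/5% CO2; cpd 1 h pre-infection; ZIKV MR766, MOI = 0.5, 24 h, 37 C; TR-FRET NS1 readout (two anti-NS1 Abs); norm. to no-virus vs infected.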

[3] = qHTS of pediatric cancer cell lines to identify multiple opportunities for drug repurposing: Primary screen for SJ-GBM2 cells (AID 1347091); further: potency means the concentration at half of the fitted maximal effect
Method in brief: (§1)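 Viability measured as metabolically active cells via CellTiter-Glo luminescence following 48 hours of compound exposure, 11-point dilutions in confirmatory testing. 500-1,000 cells/well plated 5 hours before dosing; controls were DMSO and 2.3 µM bortezomib.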

[4] = qHTS of pediatric cancer cell lines to identify multiple opportunities for drug repurposing: Primary screen for A673 cells (AID 1347092); further: nearly all actives have a fitted effect of over 45% in size; further: potency means the concentration at half of the fitted maximal effect
Method in brief: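 A673 cells (500-1,000 cells/well) were treated 48 hours at 37 degrees C with compounds at 11-point (0.78 nM to 46 µM) or 8-point (0.59 nM to 46 µM) dilutions. Viability read by CellTiter-Glo luminescence; concentration-response curves fitted.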

[5] = qHTS of pediatric cancer cell lines to identify multiple opportunities for drug repurposing: Primary screen for SK-N-MC cells (AID 1347093); further: potency means the concentration at half of the fitted maximal effect
Method in brief: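 Metabolically active cells were quantified by ATP-dependent luminescence (CellTiter-Glo, 15 min at room temperature) following 48 h treatment. Cells had been plated at 500-1,000 per well and settled for 5 h beforehand.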

[6] = qHTS of pediatric cancer cell lines to identify multiple opportunities for drug repurposing: Primary screen for BT-37 cells (AID 1347094); further: potency means the concentration at half of the fitted maximal effect
Method in brief: (§2)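 ATP-based luminescence (CellTiter-Glo) quantifies viability after a 48-hour exposure. Compounds are dosed across 8 or 11 final concentrations; DMSO and 2.3 µM bortezomib serve as controls.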

[7] = qHTS of pediatric cancer cell lines to identify multiple opportunities for drug repurposing: Primary screen for DAOY cells (AID 1347090); further: nearly all actives have a fitted effect of over 55% in size; further: potency means the concentration at half of the fitted maximal effect
Method in brief: as §1

[8] = qHTS of pediatric cancer cell lines to identify multiple opportunities for drug repurposing: Primary screen for NB-EBc1 cells (AID 1347095); further: potency means the concentration at half of the fitted maximal effect
Method in brief: as §2

[9] = qHTS of pediatric cancer cell lines to identify multiple opportunities for drug repurposing: Primary screen for TC32 cells (AID 1347089); further: nearly all actives have a fitted effect of over 60% in size
Method in brief: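 TC32 cells, 500-1,000/well in growth medium, compound-treated 48 h at 37 °C; viability from CellTiter-Glo luminescence. Primary screen: MIPE 11-point (0.78 nM–46 µM final), NPC 8-point (0.59 nM–46 µM final); confirmatory at 11-point dilutions.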

Compound | Potency [1] | Potency [2] | Potency [3] | Potency [4] | Potency [5] | Potency [6] | Potency [7] | Potency [8] | Potency [9]
CN(C)c1ccc(C(=C2C=CC(=[N+](C)C)C=C2)c2ccc(N(C)C)cc2)cc1 | 8.2 µM (active) and 1.48 µM (active) | inactive and 3.72 µM (active) | 1.33 µM (active) and 372 nM (active) | 1.06 µM (active) and 93.5 nM (active) | 1.06 µM (active) | 1.23 µM (active) and 685 nM (active) |  |  | 
CC(C)Cn1cnc2c(N)nc3ccccc3c21 | inactive | inactive |  |  | 16.6 µM (active) |  | inactive |  | 
OC(Cn1cncn1)(Cn1cncn1)c1ccc(F)cc1F | inactive | inactive | inactive | inactive | inactive | inactive | inactive | inactive | 
C1CCC(C(CC2CCCCN2)C2CCCCC2)CC1 (stereo not drawn) | 5.17 µM (active) and 16.6 µM (active) | 10 µM (active) and 11.8 µM (active) |  | 10.6 µM (active) and 23.5 µM (active) | 11.9 µM (active) | 34.7 µM (active) and 30.6 µM (active) | inactive |  | 
C[C@@H](CN1CC(=O)NC(=O)C1)N1CC(=O)NC(=O)C1 | inactive and 18.7 µM (active) | inactive | inactive |  | 23.7 µM (active) and 7.43 µM (active) | 6.85 µM (active) |  | 3.72 µM (active) | inactive
COC(=O)Nc1nc2ccc(C(=O)c3ccccc3)cc2[nH]1 | 699 nM (active) and 2.96 µM (active) | inactive | 0.376 µM (active) | 106 nM (active) and 935 nM (active) | 53.1 nM (active) and 332 nM (active) | 347 nM (active) and 2.43 µM (active) | 106 nM (active) and 1.18 µM (active) |  | 
N=C(N)c1ccc(OCCCCCOc2ccc(C(=N)N)cc2)cc1 | inactive | inactive | inactive | 21.1 µM (active) and 14.8 µM (active) | 33.2 µM (active) |  |  | inactive | 
CO[C@@]12[C@H](COC(N)=O)C3=C(C(=O)C(C)=C(N)C3=O)N1C[C@@H]1N[C@@H]12 | inactive and 16.6 µM (active) | inactive | 14.8 µM (active) | 1.33 µM (active) and 1.18 µM (active) | 266 nM (active) and 743 nM (active) | 347 nM (active) and 1.72 µM (active) | 9.35 µM (active) | 335 nM (active) and 9.35 µM (active) | inactive
CN(C)CCc1c[nH]c2ccc(C[C@H]3COC(=O)N3)cc12 | inactive | inactive | inactive | inactive | inactive | inactive |  | inactive | 
COc1cccc(N(C)C(=S)Oc2ccc3c(c2)CCCC3)n1 | inactive | inactive and 18.7 µM (active) | inactive | inactive |  | inactive | inactive | inactive | inactive
COc1ccc2cc3[n+](cc2c1OC)CCc1cc2c(cc1-3)OCO2 | inactive | inactive | inactive | 2.11 µM (active) and 2.35 µM (active) | 8.41 µM (active) and 18.7 µM (active) |  |  |  | 
CCCCc1oc2ccc(NS(C)(=O)=O)cc2c1C(=O)c1ccc(OCCCN(CCCC)CCCC)cc1 | 26.4 µM (active) and 16.4 µM (active) | 11.8 µM (active) | 11.8 µM (active) | 1.18 µM (active) | 21.1 µM (active) | 17.2 µM (active) and 27.6 µM (active) |  |  | inactive
CCCOc1ccc(C(=O)OCCN(CC)CC)cc1N | inactive | inactive | inactive | inactive | inactive | inactive |  | inactive | inactive
COc1ccccc1OCC(O)COC(N)=O (stereo not drawn) | inactive | inactive | inactive | inactive | inactive | inactive |  |  | inactive
CCOC(=O)[C@H](CCc1ccccc1)N[C@H]1CCc2ccccc2N(CC(=O)O)C1=O | inactive and 23.5 µM (active) | inactive | 23.5 µM (active) |  |  |  |  |  | 
CCc1cc(C(N)=S)ccn1 | inactive | inactive | inactive | inactive | inactive | inactive | inactive | inactive | 
CCN[C@H]1C[C@H](C)S(=O)(=O)c2sc(S(N)(=O)=O)cc21 | inactive | inactive | inactive | inactive | inactive | inactive |  | inactive | 
C[C@]12C=CC(=O)C=C1CC[C@@H]1[C@@H]2C(=O)C[C@@]2(C)[C@H]1CC[C@]2(O)C(=O)CO | inactive | inactive | inactive | inactive | inactive | inactive | inactive | inactive | 
O=P(O)(O)C(O)(Cc1cccnc1)P(=O)(O)O | inactive | inactive | inactive | inactive | inactive | inactive |  | inactive | 
